Results: the supplement of paper PMC10515830
Structures can show the parent of a compound that is named as a salt.

Assays:
Conditions in all cases: 10 µM; exposure time 6 h
[1] = system: Danio rerio larvae (5 dpf); assay: difference in excitability vs DMSO (percentage points); higher = more excitable than DMSO
Procedure, shortened: (§1)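 Wild-type 5 dpf zebrafish larvae in 96-well plates were given 100 µL egg water containing library compound at 10 µM final for 6 h. After 3 h of exposure, plates at 28.5 ℃ were photographed every 6 s during a 3-h programme of moving lines and 100 ms, 400Hz tones. Z-LaP Tracker (a DeepLabCut model) quantified each behaviour, averaged over 48 larvae per compound. Values are the compound mean minus the DMSO-vehicle control, in percentage points.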

[2] = system: Danio rerio larvae (5 dpf); assay: difference in startle response vs DMSO (percentage points); higher = stronger startle than DMSO
Procedure, shortened: as §1

[3] = system: Danio rerio larvae (5 dpf); assay: difference in activity during first hour vs DMSO (percentage points); higher = more activity than DMSO
Procedure, shortened: as §1

[4] = system: Danio rerio larvae (5 dpf); assay: difference in habituation to acoustic stimuli vs DMSO (percentage points); higher = more habituation than DMSO
Procedure, shortened: as §1

[5] = system: Danio rerio larvae (5 dpf); assay: difference in combined optomotor response to red, green and blue moving lines vs DMSO (percentage points); higher = stronger optomotor response than DMSO
Procedure, shortened: as §1

| SMILES | difference in excitability [1] | difference in startle response [2] | difference in activity during first hour [3] | difference in habituation to acoustic stimuli [4] | difference [5] |
| --- | --- | --- | --- | --- | --- |
| CN(C)c1nc(N(C)C)nc(N(C)C)n1 [Altretamine] | -0.899 | -2.53 | -6.9 | -1.7 | 0.893 |
| COc1cc2c(cc1OC)C(=O)C(CC1CCN(Cc3ccccc3)CC1)C2 (stereo not given) [Donepezil] | 12 | -0.487 | -0.402 | -0.748 | -2.38 |
| Nc1nc(F)nc2c1ncn2[C@@H]1O[C@H](COP(=O)(O)O)[C@@H](O)[C@@H]1O [Fludarabine Phosphate] | 2.14 | -0.759 | 3.53 | -5.41 | 6.27 |
| Cc1cc(C#N)cc(C)c1Oc1nc(Nc2ccc(C#N)cc2)nc(N)c1Br [Etravirine] | -2.94 | 0.144 | 10.9 | -5.6 | 7.48 |
| OC(CCN1CCCCC1)(c1ccccc1)C1CC2C=CC1C2 (stereo not given) [Biperiden (hydrochloride)] | 9.71 | -7.39 | -0.127 | -10.7 | -2.85 |
| Cc1ccc(/C(=C\CN2CCCC2)c2cccc(/C=C/C(=O)O)n2)cc1 [Acrivastine] | 1.28 | -0.645 | 0.462 | 0.73 | -3.37 |
| COc1c(C)c2c(c(O)c1C/C=C(\C)CCC(=O)O)C(=O)OC2 [Mycophenolic Acid] | 2.6 | 4.16 | -1.66 | -0.729 | 8.73 |
| C[C@@H]1[C@H](O)[C@@H](C)/C=C/C=C/C=C/C=C/C=C/C=C/C=C/[C@H](O[C@@H]2O[C@H](C)[C@@H](O)[C@H](N)[C@@H]2O)C[C@@H]2O[C@](O)(C[C@@H](O)C[C@@H](O)[C@H](O)CC[C@@H](O)C[C@@H](O)CC(=O)O[C@H]1C)C[C@H](O)[C@H]2C(=O)O [Amphotericin B] | -0.355 | 0.384 | 4.13 | -0.401 | 1.13 |
| CC(=O)c1ccc(S(=O)(=O)NC(=O)NC2CCCCC2)cc1 [Acetohexamide] | -0.755 | 2.86 | -0.443 | -3.12 | 2.21 |
| CN1[C@@H]2CC[C@H]1C[C@@H](OC(c1ccccc1)c1ccccc1)C2 [Benztropine (mesylate)] | -5.24 | -9.21 | 27.7 | -9.38 | -1.29 |
| CC(C)NCC(O)c1cc(O)cc(O)c1 (stereo not given) [Metaproterenol (hemisulfate)] | 3.08 | 0.666 | 26.4 | -8.48 | 1.44 |
| CN1CC(=O)N2[C@H](c3ccc4c(c3)OCO4)c3[nH]c4ccccc4c3C[C@@H]2C1=O [Tadalafil] | 3.64 | 1.33 | 0.0422 | 3.67 | 6.23 |
| CCCCC[C@H](O)CC[C@@H]1[C@H]2Cc3cccc(OCC(=O)O)c3C[C@H]2C[C@H]1O [Treprostinil] | -4.04 | -1.85 | 4.94 | -2.5 | -6.11 |
| Nc1nc2c(c(=O)[nH]1)N(C=O)C(CNc1ccc(C(=O)NC(CCC(=O)O)C(=O)O)cc1)CN2 (racemic) [DL-Folinic Acid (calcium salt)] | -0.743 | 2.87 | 8.84 | 0.082 | 5.53 |
| CN(C)CCc1c[nH]c2ccc(Cn3cncn3)cc12 [Rizatriptan (benzoate salt)] | 9.6 | -1.93 | 6.28 | 2.81 | 7.91 |
| CCc1cccc2c3c([nH]c12)C(CC)(CC(=O)O)OCC3 (stereo not given) [Etodolac] | -4.84 | 7.75 | 13.6 | 4.08 | 3.56 |
| CCC(=O)O[C@]1(C(=O)CCl)[C@@H](C)C[C@H]2[C@@H]3CCC4=CC(=O)C=C[C@]4(C)[C@@]3(F)[C@@H](O)C[C@@]21C [Clobetasol Propionate] | 2.04 | -8.98 | 19.3 | 0.438 | 4.92 |
| CC(=O)OCC(CCn1cnc2cnc(N)nc21)COC(C)=O [Famciclovir] | 0.306 | 6.99 | -7.41 | 0.929 | 4.52 |
| COCCCC/C(=N\OCCN)c1ccc(C(F)(F)F)cc1 [Fluvoxamine (maleate)] | 13.2 | -1.76 | -21.1 | -3.73 | 5.3 |
| CC1(C)O[C@@H]2C[C@H]3[C@@H]4CCC5=CC(=O)CC[C@]5(C)[C@@]4(F)[C@@H](O)C[C@]3(C)[C@]2(C(=O)CCl)O1 [Halcinonide] | -1.92 | 2.79 | 7.26 | 9.28 | 6.48 |
| Nc1ccc(O)c(C(=O)O)c1 [5-Aminosalicylic Acid] | 2.98 | 0.822 | 3.09 | 1.77 | -0.0944 |
| CC[C@H](C)C[C@H](C)CCCCCCCCC(=O)N[C@H]1C[C@@H](O)[C@@H](NCCN)NC(=O)[C@@H]2[C@@H](O)CCN2C(=O)[C@H]([C@H](O)CCN)NC(=O)[C@H]([C@H](O)[C@@H](O)c2ccc(O)cc2)NC(=O)[C@@H]2C[C@@H](O)CN2C(=O)[C@H]([C@@H](C)O)NC1=O [Caspofungin (acetate)] | 12.4 | -1.41 | -14 | -0.0911 | -8.06 |
| COC(=O)Nc1nc2cc(C(=O)c3ccccc3)ccc2[nH]1 [Mebendazole] | 9.6 | -4.07 | 8.64 | 0.057 | 4.46 |
| NC(=O)NO [Hydroxyurea] | -1.52 | 8.36 | 2.09 | 5.31 | 3.68 |
